{
  "source": "PubChem BioAssay AID651610",
  "about": "(Broad Institute, 2012)",
  "note": "About 3,900 (1.1%) of roughly 360,000 compounds were called active. Only a selection was taken, and actives are over-represented in it overall. Values without a mark were called inactive.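 How the source made its calls: active means mean replicate inhibition score of at least 50 and every replicate individually at or above 50; inconclusive means only one of the two criteria met; inactive means mean below 50 and not all replicates reaching 50.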",
  "data": [
    {"assay": "blockers of JRFL envelope-mediated fusion – HeLa-JRFL effector, CEM21 target cells, luciferase, primary screen (AID 651610);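 further: 0% = plate neutral controls and 100% = maraviroc near 300 nM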", "conditions": "HeLa-JRFL Env/CEM21 cell fusion, hits give high values; at 16.7 µM unless noted", "values": [
      {"molecule": "Cc1noc(C)c1S(=O)(=O)Nc1ccc2c(c1)CC(=O)N([C@H](C)CO)C[C@@H](C)[C@@H](CN(C)Cc1ccc(C(=O)O)cc1)O2", "inhibition": "20.1%"},
      {"molecule": "Cc1ccc(S(=O)(=O)N(C)C[C@@H]2OCCCC[C@H](C)Oc3ccc(NS(=O)(=O)c4cn(C)cn4)cc3C(=O)N([C@H](C)CO)C[C@@H]2C)cc1", "inhibition": "-30.7%"},
      {"molecule": "O=C(C[C@H]1C[C@@H]2c3cc(NS(=O)(=O)c4ccc(F)cc4)ccc3O[C@@H]2[C@H](CO)O1)NCc1cccc(F)c1", "inhibition": "54.4%"},
      {"molecule": "CC1(C)C(=O)Nc2ccccc2N1C(=O)COC(=O)Cn1cnc2ccccc2c1=O", "inhibition": "-40.1% [at 12.3 µM]"},
      {"molecule": "COc1ccc(S(=O)(=O)Nc2ccc3c(c2)C(=O)N([C@H](C)CO)C[C@@H](C)[C@H](CN(C)C(=O)Nc2ccc4c(c2)OCO4)O3)cc1", "inhibition": "12%"},
      {"molecule": "Cc1ccc(S(=O)(=O)N(C)C[C@@H]2Oc3ncc(-c4cc5ccccc5o4)cc3C(=O)N([C@H](C)CO)C[C@@H]2C)cc1", "inhibition": "73% (active)"},
      {"molecule": "C[C@@H]1CCCCO[C@@H](CN(C)CC2CCCCC2)[C@H](C)CN([C@H](C)CO)C(=O)c2cc(NC(=O)C3CCCCC3)ccc2O1", "inhibition": "68.4% (active)"},
      {"molecule": "CC(C)NC(=O)Nc1ccc2c(c1)CC(=O)N([C@@H](C)CO)C[C@@H](C)[C@@H](CN(C)S(=O)(=O)c1ccccc1)O2", "inhibition": "4.16%"},
      {"molecule": "CCCN1C[C@@H](C)[C@@H](OC)CN(C)C(=O)c2ccc(NC(=O)Nc3cccc(F)c3)cc2OC[C@@H]1C", "inhibition": "-6.04%"},
      {"molecule": "COc1cccc(-c2cnc3c(c2)C(=O)N([C@H](C)CO)C[C@@H](C)[C@H](CN(C)Cc2ccc(F)cc2)O3)c1", "inhibition": "7.73%"},
      {"molecule": "C[C@@H]1CN([C@@H](C)CO)C(=O)c2cc(-c3cncnc3)cnc2O[C@H]1CN(C)C(=O)c1cccc(F)c1", "inhibition": "-6.88%"},
      {"molecule": "CO[C@@H]1CN(C)C(=O)c2cc(NS(=O)(=O)c3ccccc3)ccc2OC[C@@H](C)N(C(=O)NC(C)C)C[C@@H]1C", "inhibition": "3.87%"},
      {"molecule": "C[C@@H]1CCCCO[C@H](CN(C)C(=O)C2CCCCC2)[C@@H](C)CN([C@H](C)CO)C(=O)c2cc(NC(=O)C3CCCCC3)ccc2O1", "inhibition": "13.6%"},
      {"molecule": "Cc1noc(C)c1NC(=O)N(C)C[C@H]1Oc2ccc(NC(=O)Cn3cnnn3)cc2CC(=O)N([C@H](C)CO)C[C@@H]1C", "inhibition": "-12.7%"},
      {"molecule": "O=C(C[C@H]1C[C@@H]2c3cc(NS(=O)(=O)c4ccc(F)cc4)ccc3O[C@@H]2[C@@H](CO)O1)NCc1cccc(F)c1", "inhibition": "10.7%"},
      {"molecule": "C[C@@H]1CN([C@H](C)CO)C(=O)Cc2cc(NS(=O)(=O)c3ccc(Cl)cc3)ccc2O[C@H]1CN(C)S(=O)(=O)c1cccs1", "inhibition": "-4.91%"},
      {"molecule": "C[C@@H]1CCCCO[C@@H](CN(C)S(=O)(=O)c2ccc(F)cc2)[C@@H](C)CN([C@@H](C)CO)C(=O)c2cc(NC(=O)Nc3ccc4c(c3)OCO4)ccc2O1", "inhibition": "-5.81%"},
      {"molecule": "CNc1nccc(-c2ccc(Cl)cc2)c1C#N", "inhibition": "58.1% [at 12.3 µM] (active)"},
      {"molecule": "C[C@H]1CN([C@@H](C)CO)S(=O)(=O)c2ccc(C3=CCCC3)cc2O[C@@H]1CN(C)Cc1ccccc1", "inhibition": "18.3%"},
      {"molecule": "O=C1C=C(c2ccnc3cc(Cl)ccc23)C[C@@H](c2ccc3c(c2)OCO3)C1", "inhibition": "65.8% [at 12.3 µM] (active)"},
      {"molecule": "COc1ccc(NC(=O)Nc2ccc3c(c2)CC(=O)N([C@@H](C)CO)C[C@H](C)[C@@H](CN(C)S(=O)(=O)c2cn(C)cn2)O3)cc1", "inhibition": "13%"},
      {"molecule": "Cc1nc(Nc2ccc(S(=O)(=O)N3CCCC3)cc2)c2nnn(Cc3ccccc3)c2n1", "inhibition": "11.3% [at 12.3 µM]"},
      {"molecule": "CCC(CC)COC(=O)C1=C(C)NC(=O)NC1c1ccc([N+](=O)[O-])cc1", "note": "(stereo unspecified)", "inhibition": "29.9% [at 12.3 µM]"},
      {"molecule": "C[C@H](CO)N1C[C@H](C)[C@@H](CN(C)S(=O)(=O)c2ccc(Cl)cc2)Oc2ccc(NS(=O)(=O)c3cccs3)cc2CC1=O", "inhibition": "-22%"},
      {"molecule": "C[C@H]1CN([C@@H](C)CO)C(=O)Cc2cc(NC(=O)Nc3ccc(F)cc3)ccc2O[C@H]1CN(C)S(=O)(=O)c1ccccc1", "inhibition": "54%"},
      {"molecule": "COc1ccc(NC(=O)Nc2ccc3c(c2)C(=O)N([C@H](C)CO)C[C@H](C)[C@H](CN(C)Cc2ccncc2)OCCCC[C@H](C)O3)cc1", "inhibition": "58.1% (active)"},
      {"molecule": "O=C(c1ccc(S(=O)(=O)N2CCCC2)cc1)N1CCN(c2ccccc2F)CC1", "inhibition": "-21.7% [at 12.3 µM]"},
      {"molecule": "Cc1ccc(S(=O)(=O)Nc2ccc3c(c2)C(=O)N([C@H](C)CO)C[C@H](C)[C@H](CN(C)S(=O)(=O)c2ccc(F)cc2)OCCCC[C@@H](C)O3)cc1", "inhibition": "-11.1%"},
      {"molecule": "Cc1c(C(=O)Nc2cccc(S(=O)(=O)N3CCOCC3)c2)oc2ccccc12", "inhibition": "60.5% [at 12.3 µM] (active)"},
      {"molecule": "C[C@@H]1CN([C@@H](C)CO)C(=O)c2cc(-c3ccccc3F)cnc2O[C@H]1CN(C)C(=O)C1CC1", "inhibition": "15%"},
      {"molecule": "C[C@@H]1CCCCO[C@@H](CN(C)Cc2ccncc2)[C@H](C)CN([C@H](C)CO)C(=O)c2cc(NC(=O)NC3CCCCC3)ccc2O1", "inhibition": "10.4%"},
      {"molecule": "C[C@@H]1CN([C@@H](C)CO)C(=O)c2cccc(NS(=O)(=O)c3ccc(Cl)cc3)c2O[C@@H]1CN(C)Cc1ccccc1", "inhibition": "-7.04%"},
      {"molecule": "CO[C@H]1CN(C)C(=O)c2ccc(NS(=O)(=O)c3ccccc3)cc2OC[C@@H](C)N(Cc2nccs2)C[C@@H]1C", "inhibition": "-11.1%"},
      {"molecule": "C[C@H](CO)N1C[C@H](C)[C@H](CN(C)C(=O)Nc2ccc(C(F)(F)F)cc2)Oc2ccc(NC(=O)Nc3ccccc3)cc2C1=O", "inhibition": "15.8%"},
      {"molecule": "C[C@@H]1CCCCO[C@@H](CN(C)C(=O)Nc2ccc(C(F)(F)F)cc2)[C@H](C)CN([C@H](C)CO)C(=O)c2cc(NC(=O)C3CCCCC3)ccc2O1", "inhibition": "14.1%"},
      {"molecule": "COCC(=O)N1C[C@@H](C)[C@H](OC)CN(C)C(=O)c2ccc(NC(=O)c3ccc(OC)cc3)cc2OC[C@@H]1C", "inhibition": "58.2% (active)"},
      {"molecule": "Cc1ccc(S(=O)(=O)Nc2ccc3c(c2)C(=O)N([C@H](C)CO)C[C@@H](C)[C@H](CN(C)S(=O)(=O)c2cccs2)OCCCC[C@@H](C)O3)cc1", "inhibition": "-10.4%"},
      {"molecule": "C[C@@H]1CCCCO[C@H](CN(C)C(=O)CCCN(C)C)[C@H](C)CN([C@H](C)CO)C(=O)c2cc(NC(=O)CCC(F)(F)F)ccc2O1", "inhibition": "6%"},
      {"molecule": "O=C(CN1CCOCC1)N[C@H]1CC[C@@H](CCNS(=O)(=O)c2ccccc2F)O[C@H]1CO", "inhibition": "21.8%"},
      {"molecule": "O=C(C[C@H]1C[C@H]2c3cc(NC(=O)Cc4ccncc4)ccc3O[C@H]2[C@@H](CO)O1)NCc1cccc(F)c1", "inhibition": "3.14%"},
      {"molecule": "C/C(=N/NC(=O)c1ccncc1)c1ccc2c(c1)OCO2", "inhibition": "-13.1% [at 12.3 µM]"},
      {"molecule": "Cc1ccc(S(=O)(=O)Nc2ccc3c(c2)C(=O)N([C@@H](C)CO)C[C@@H](C)[C@@H](CN(C)Cc2ccc(C(F)(F)F)cc2)OCCCC[C@@H](C)O3)cc1", "inhibition": "79.2% (active)"},
      {"molecule": "C[C@H](CO)N1C[C@H](C)[C@@H](CN(C)C(=O)C2CC2)Oc2cc(-c3cccc(C#N)c3)ccc2S1(=O)=O", "inhibition": "6.81%"},
      {"molecule": "C[C@H](CO)N1C[C@H](C)[C@H](CN(C)S(=O)(=O)c2ccccc2)Oc2c(NC(=O)Nc3ccccc3)cccc2C1=O", "inhibition": "-1.17%"},
      {"molecule": "C=CCn1c(C)cc(C2=NNC(=NCC)SC2)c1C", "inhibition": "68.8% [at 12.3 µM] (active)"},
      {"molecule": "COc1cccc(S(=O)(=O)N[C@H]2CC[C@@H](CCN)O[C@H]2CO)c1", "inhibition": "-38.7%"},
      {"molecule": "COc1ccccc1-c1cnc2c(c1)C(=O)N([C@@H](C)CO)C[C@H](C)[C@@H](CN(C)C(C)=O)O2", "inhibition": "0.851%"},
      {"molecule": "O=C(NC(c1ccc(Cl)cc1)c1cnccn1)C1CCN(Cc2ccc(Cl)cc2)CC1", "note": "(stereo unspecified)", "inhibition": "16.4% [at 12.3 µM]"},
      {"molecule": "C[C@@H]1CN([C@H](C)CO)C(=O)c2cccc(NC(=O)Nc3ccccc3)c2O[C@H]1CN(C)Cc1ccccc1", "inhibition": "9.88%"},
      {"molecule": "C[C@H](CO)N1C[C@H](C)[C@H](CN(C)C(=O)Nc2ccc(C(F)(F)F)cc2)Oc2ccc(NS(=O)(=O)c3cn(C)cn3)cc2CC1=O", "inhibition": "10.7%"},
      {"molecule": "C/C=C/c1ccccc1[C@@H]1[C@@H](C#N)N(c2nc(CC)cs2)[C@@H]1CO", "inhibition": "-1.66%"},
      {"molecule": "COc1ccc(-c2cnc3c(c2)C(=O)N([C@H](C)CO)C[C@H](C)[C@H](CN(C)S(=O)(=O)c2ccccc2)O3)cc1", "inhibition": "11.4%"},
      {"molecule": "O=C(CSc1ncnc2scc(-c3ccccc3)c12)NCc1ccc2c(c1)OCO2", "inhibition": "22.4% [at 12.3 µM]"},
      {"molecule": "C[C@@H]1CCCCO[C@@H](CN(C)CC2CC2)[C@H](C)CN([C@H](C)CO)C(=O)c2cc(NC(=O)C3CCCCC3)ccc2O1", "inhibition": "-2.41%"},
      {"molecule": "C[C@@H]1CCCCO[C@@H](CN(C)Cc2ccncc2)[C@H](C)CN([C@H](C)CO)C(=O)c2cc(NC(=O)CCC(F)(F)F)ccc2O1", "inhibition": "-12.7%"},
      {"molecule": "CC(C)NC(=O)N(C)C[C@@H]1Oc2ncc(C#Cc3ccncc3)cc2C(=O)N([C@@H](C)CO)C[C@@H]1C", "inhibition": "-8.31%"},
      {"molecule": "C[C@@H]1CN([C@H](C)CO)C(=O)c2cc(NC(=O)c3ccncc3)ccc2O[C@H]1CN(C)Cc1ccc(Oc2ccccc2)cc1", "inhibition": "-5.1%"},
      {"molecule": "Cc1nn(Cc2ccc(Cl)c(Cl)c2)c(C)c1NC(=O)c1cc(C2CC2)on1", "inhibition": "-1.78% [at 12.3 µM]"},
      {"molecule": "O=C(NC(Nc1nc2ccc([N+](=O)[O-])cc2s1)(C(F)(F)F)C(F)(F)F)c1ccccc1", "inhibition": "81.1% [at 12.3 µM] (active)"}
    ]}
  ]
}
